Test results published in the supplement of paper PMC8047044.

What follows are molecules tested on Neuro-2a (assay: neurite formation score, plate-normalized to DMSO control mean 5.04 (score (0-8 scale)); higher = more or longer neurites). Conditions: 0.1 µM.
Method: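 Neuro-2a mouse neuroblastoma cells in PLL-coated 96-well plates were pre-treated for 1 h in DMEM(+) with each kinase inhibitor at 0.1 µM, then switched to serum-free DMEM(-) with inhibitor to induce neurite outgrowth and fixed about 2-3 h later. Three blinded observers scored neurite formation from 0 (no neurites) to 8 (long neurites on almost all cells).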
Molecule `O=C1NC(=O)/C(=C\c2ccc3nccnc3c2)S1` has a neurite formation score of 5.09. `Cc1cc(CS(=O)(=O)c2ccccc2)cc(OCc2ccc(CN3CCC[C@@H]3CO)cc2)c1` showed a neurite formation score of 5.58. Work on `O=[N+]([O-])c1ccc(-c2nc(-c3ccc(F)cc3)c(-c3ccncc3)[nH]2)cc1` yielded a neurite formation score of 4.25. Molecule `CCn1c(-c2nonc2N)nc2c(C#CC(C)(C)O)ncc(OC[C@H]3CCCNC3)c21` has a neurite formation score of 3.25. `COc1ccc(C(=O)Nc2sc3c(c2C(N)=O)CCCC3)cc1OC` showed a neurite formation score of 4.71.
